Measurements reported in paper PMC4552634, “A New Set of Chemical Starting Points with Plasmodium falciparum Transmission-Blocking Potential for Antimalarial Drug Discovery” (PLoS ONE, 2015).
The campaign covered roughly 13,000 compounds. About 3,200 (25%) showed an effect of 50% or more. The list shows a part of the results.

What follows are molecules tested on P. falciparum stage V gametocytes. Conditions: 48 h, 5 µM; inhibitor.
Design: BacTiter-Glo ATP luminescence viability of purified stage V gametocytes in 384-well plates, per cent inhibition versus DMSO

Row | SMILES | % Inhibition [%]
1 | C#CCNCc1ccc(-c2cccc(-c3nc4c(C)cccc4[nH]3)c2)cc1 [TCMDC-132804] | -34.44
2 | CCn1c(-c2nonc2N)nc2cnc(Oc3cccc(NC(=O)c4ccc(OCCN5CCCC5)cc4)c3)cc21 [TCMDC-135776] | 8.365
3 | COc1ccc(CCNC(=O)c2ccccc2O)cc1-c1ccc(C(C)(C)C)cc1 [TCMDC-136182] | 40.5
4 | O=C(/C=C/c1ccc(Cl)c(Cl)c1)Nc1cccc(CN2CCC(c3c[nH]c4ccccc34)CC2)c1 [TCMDC-139600] | 0.6115
5 | CN1CCC(C(=O)Nc2ccc(-c3cccc(-c4nc5ccc(C(F)(F)F)cc5[nH]4)c3)cc2)CC1 [TCMDC-132188] | -24.87
6 | COc1ccc2nccc([C@@H](O)CN3CCC(NCc4nc5c([N+](=O)[O-])cccc5[nH]4)CC3)c2c1 [TCMDC-140982] | -2.529
7 | CCCc1cc(N2CCC(N3CCCC3)CC2)nc(Nc2ccc(Cl)cc2)n1 [TCMDC-132386] | 18.02
8 | Clc1ccc(OCc2ccccc2)c(-c2nc(-c3nc4ccc(Cl)cc4[nH]3)cs2)c1 [TCMDC-136728] | -8.781
9 | c1ccc2c(CNCCCN3CCN(CCCNCc4c5ccccc5cc5ccccc45)CC3)c3ccccc3cc2c1 [TCMDC-137909] | 115.6
10 | Clc1ccc(OCCC2CCN(CCCCCCCN3CCC(CCOc4ccc(Cl)c(Cl)c4)CC3)CC2)cc1Cl [TCMDC-138967] | 119.8
11 | Cc1cccc2nc(-c3ccc(-c4cccc(NC(=O)CN5CCN(C)CC5)c4)s3)[nH]c12 [TCMDC-136988] | 20.22
12 | CCN(CC)CCNC(=O)c1ccc(NC(=O)c2ccc(-c3cc(NC(=O)CC4CCCC4)ccc3C)cc2)cc1 [TCMDC-133707] | 110.3
13 | CCCCSc1c(CNCCCCCCNCc2ccc3ccccc3c2SCCCC)ccc2ccccc12 [TCMDC-137825] | 112.9
14 | CCc1ccccc1N1CCN(CCCC(=O)c2ccc(NC(=O)c3cc(Cl)cc(Cl)c3)cc2)CC1 [TCMDC-138229] | -19.19
15 | COc1ccc2nccc([C@@H](O)CN3CCC(NC(=O)C(c4ccsc4)N4CCN(c5ccccc5)CC4)CC3)c2c1 (stereo partly drawn) [TCMDC-140985] | -15.82
16 | Cn1c(NC2CCN(CC3CCN(C(=O)/C=C/c4ccc(Cl)c(Cl)c4)CC3)CC2)nc2ccccc21 [TCMDC-140340] | 94.55
17 | Cc1[nH]c2ccc(-c3ccc(OC(F)(F)F)cc3)cc2c(=O)c1C#N [TCMDC-136129] | 23.98
18 | CN1CCC(Oc2ccc(CN3CC[C@H](NC(=O)c4ccc(Cl)c(F)c4)C3)c3ccccc23)C1 (stereo partly drawn) [TCMDC-135274] | 60.57
19 | COc1ccc2nccc([C@@H](O)CN3CCC(NCc4nc5ccccc5[nH]4)CC3)c2c1 [TCMDC-140550] | 32.31
20 | COc1ccc2nccc([C@@H](O)CN3CCC(NCc4cc5ccccc5cn4)CC3)c2n1 [TCMDC-140714] | 12.93
21 | Cc1[nH]c(C)c(-c2ccc(Cl)cc2Cl)c(=O)c1Br [TCMDC-137428] | 6.285
22 | CCCNCc1ccc(-c2ccc(CNC3Cc4ccccc4C3)cc2)nc1 [TCMDC-141616] | 6.713
23 | Cn1cncc1-c1ccc2c(-c3ccsc3)cnc(N)c2c1 [TCMDC-135368] | 3.201

Row | SMILES | % Inhibition [%]
24 | CCCc1ccc(-c2csc(NC(=O)c3ccc([N+](=O)[O-])o3)n2)cc1 [TCMDC-125314] | 1.071
25 | CC(C)[C@H](NC(=O)c1ccc(O)c(-c2ccc(Cl)c(Cl)c2)c1)C(=O)NCCN1CCCC1 [TCMDC-140828] | 38.9
26 | Clc1ccc(Sc2cncnc2N2CCOCC2)cc1 [TCMDC-137279] | 19.11
27 | CNc1ccc(CNCc2cccc(-c3ccc(-c4nc5ccccc5[nH]4)cc3)c2)cc1.O=C(O)C(F)(F)F [TCMDC-132986] | 13.98
28 | COc1c(Br)cc(Br)cc1C(C)=O [TCMDC-123841] | -7.365
29 | COc1nc2c(CCN3CC[C@H](NCc4cc(C#N)c5c(c4)CCO5)[C@H](O)C3)ccnc2cc1F [TCMDC-135969] | -20.52
30 | COc1ccc(C=NNc2nc(-c3ccccc3)cc(=O)[nH]2)cc1OC [TCMDC-124217] | 8.014
31 | CC(=O)Nc1sc(C)c(C)c1CN1CCc2ccccc2C1 [TCMDC-124498] | -41.39
32 | CN1CCCN(Cc2cccc(-c3ccc(NS(=O)(=O)c4cccc5cccnc45)cc3)c2)CC1 [TCMDC-136481] | 100.2
33 | Cc1cccc(CNc2nc(C)cc(N[C@@H](Cc3ccccc3)C(=O)NCCc3ccccc3)n2)c1 [TCMDC-134889] | -24.79
34 | N#Cc1cccc(NC(=O)Nc2cccc(OC3CCN(Cc4ccccc4)CC3)c2)c1 [TCMDC-139545] | 11.02
35 | COc1ccc2ncc(F)c(CCN3CC(O)C(CNCc4ccccc4)C3)c2n1 (stereo not drawn) [TCMDC-136498] | 50.66
36 | CCN(CC)CCNC(=O)c1ccc(NC(=O)c2cc(-c3ccncc3)nc3ccccc23)cc1 [TCMDC-124495] | 0.6549
37 | CC(C(=O)OCCOCn1cnc2c(=O)[nH]c(N)nc21)N(C)C(=O)OC(C)(C)C (stereo not drawn) [TCMDC-137343] | 21.46
38 | Cc1cccc2nc(-c3cccc(-c4cccc(C(=O)NCCc5cn(C)cn5)c4)c3)[nH]c12 [TCMDC-132494] | -97.59
39 | CC(C)(NCc1ccc(OC(F)(F)F)cc1)c1nc(-c2ccc(Cl)c(O)c2)c(-c2ccncc2)[nH]1 [TCMDC-140709] | -27.3
40 | CCCc1cc(C(=O)N[C@@H](Cc2ccccc2)[C@H](O)CNC(C)C)c(F)c(N2CCCC2=O)c1 [TCMDC-135418] | 10.92
41 | O=C(Nc1cccc(-c2cccc(CN3CCCC3)c2)c1)c1ccc(Cl)cc1 [TCMDC-132654] | 19.28
42 | Cc1ccc(C(=O)Nc2ccc(F)c(F)c2F)cc1S(=O)(=O)N1CCCCC1 [TCMDC-124324] | 19.7
43 | N#Cc1ccc(/C=C/C(=O)NCCCCCN2CCN(C(=O)Nc3ccc(Cl)c(C(F)(F)F)c3)CC2)cc1 [TCMDC-136098] | -6.45
44 | Cc1nc(C)c(-c2ccc(Oc3ccc(OC(F)(F)F)cc3)cc2)c(OC(=O)c2ccccc2)c1Cl [TCMDC-137380] | 76.96
45 | CCCc1cc(OC)c(CC2c3cc(O)c(Cl)cc3C(c3ccccc3)CN2C)cc1OC (stereo not drawn) [TCMDC-137432] | 12.27
46 | O=C(/C=C/c1ccc(Cl)cc1)NCCCCCN1CCC(C(=O)Nc2ccc(Cl)cc2)CC1 [TCMDC-136115] | 64.6

Row | SMILES | % Inhibition [%]
47 | CCOC(=O)CCCc1cc(NC2CCN(C)CC2)nc(Nc2ccc(C)cc2)n1 [TCMDC-134016] | -52.81
48 | COCCCNc1nc2cc(OC)c(OC)cc2c2nc(-c3ccccc3)nn12 [TCMDC-124408] | 0.2335
49 | Oc1ccc(CCNCCCCNCCc2ccc(Cl)cc2)cc1O [TCMDC-131265] | 107
50 | Cc1cc(NC(=O)NCCN2CCC(NS(=O)(=O)c3ccccc3Cl)C2)c2ccccc2n1 (stereo not drawn) [TCMDC-136142] | -23.32
51 | COc1ccc(CN(C)CCCc2ccc(NC(=O)Cc3ccc4nc(-c5ccccc5)ccc4c3)cc2)cc1OC [TCMDC-131845] | 17.3
52 | COc1cc(Nc2nccc(N3CCC(NC(=O)C4COc5ccccc5O4)C3)n2)cc(OC)c1OC (stereo not drawn) [TCMDC-133625] | -0.8923
53 | O=C(NCc1cccnc1)C(c1cc2ccccc2o1)N1CCN(C(c2ccccc2)c2ccccc2)CC1 (stereo not drawn) [TCMDC-141023] | 15.45
54 | COc1ccc2c(c1)OC(C)(C)CC2=NOS(=O)(=O)c1ccc(C)cc1 [TCMDC-131772] | -0.3703
55 | NC(=NC1CC1)c1ccc2nc(CCCCCc3nc4ccc(C(N)=NC5CC5)cc4[nH]3)[nH]c2c1 [TCMDC-137236] | 9.891
56 | CCOc1cc(C(=O)NCc2cccc(C(F)(F)F)c2)ccc1-c1nc2ccc(Cl)cc2[nH]1 [TCMDC-140902] | 11.85
57 | O=C(Nc1cccnc1)c1cn(-c2ccccc2)nc1-c1cccs1 [TCMDC-124055] | -11.35
58 | CC(NCCc1cccc(Cl)c1)C(O)c1ccc(OCCCCCCOc2ccc(C(O)C(C)NCCc3cccc(Cl)c3)cc2)cc1 (stereo not drawn) [TCMDC-139334] | 98.69
59 | Cn1cc(CCNc2ccnc(NCCc3coc4ccccc34)n2)c2ccccc21 [TCMDC-135121] | 46.44
60 | COc1cc(NC(=O)N2CCOC(CCN3CCC4(CCc5ccccc54)CC3)(c3ccc(Cl)c(Cl)c3)C2)cc(OC)c1OC (stereo not drawn) [TCMDC-135346] | -4.106
61 | CN1CCC(Oc2cc(CN3CC[C@H](NC(=O)c4ccc(Cl)c(Cl)c4)C3)ccc2I)C1 (stereo partly drawn) [TCMDC-140266] | 15.84
62 | CCCC(C)NC(=O)[C@H]1CNCCN1C(=O)CCCc1ccccc1 (stereo partly drawn) [TCMDC-141270] | 1.864
63 | CCc1c(CCNCCCCCCNC(C)(C)Cc2ccc3c(c2CC)OCO3)ccc(OC)c1OC [TCMDC-132055] | 110.7
64 | Cc1cc(N[C@@H](CC(C)C)C(=O)NCCc2ccccc2)nc(NCC2CCCCC2)n1 [TCMDC-134920] | -75.82
65 | COc1cc(N)c(Cl)cc1C(=O)NC1CCC(NCC2CCCCC2)CC1 (stereo not drawn) [TCMDC-136726] | 0.4196
66 | Cc1ccc2nc(C)cc(NC(=O)Nc3ccc(N(C)C)cc3)c2c1 [TCMDC-140108] | -84.19
67 | CC(=O)Nc1cccc(C(=O)Nc2ccc(-c3cccc(-c4nc5ccc(C(F)(F)F)cc5[nH]4)c3)cc2)c1 [TCMDC-132140] | -29.21
68 | Cc1ccc2[nH]c(-c3ccc(/C=C/C(=O)NC4CCN(Cc5ccccc5)CC4)cc3)nc2c1C [TCMDC-140451] | -45.16
69 | CS(=O)(=O)Cc1ccc(Nc2nccc(-c3c(-c4cccc(C(=O)Nc5c(F)cccc5F)c4)nn4ccccc34)n2)cc1 [TCMDC-135742] | -95.17
